Among the data in PubChem BioAssay (NCATS) are outcome values, retold here.

The structures appear in SMILES notation. Results filed as inconclusive are left out. Active and inactive are the calls of the source. The call rests on the fitted dose curve; in most records, active means well fitted cell-killing curve with a large enough effect; inconclusive means small, poorly fitted or top-dose-only effect; inactive means no such curve, though single readings can be large or run the other way.

The test is described as follows: qHTS of pediatric cancer cell lines to identify multiple opportunities for drug repurposing: Primary screen for Rh41 cells (AID 1347108).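 Further: luminescence drop marks cytotoxic hits; nearly all actives have a fitted effect of over 70% in size.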 Particulars: Rh41 rhabdomyosarcoma viability, CellTiter-Glo luminescence, 48 h; series mostly up to 46 µM. In short, it runs like this:
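Phenotypic viability qHTS, 48 h compound exposure, CellTiter-Glo luminescence read-out; multi-concentration dosing so that potency and efficacy derive directly from the primary screen's curves.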
Turning to `CN1C[C@@H]2C[C@H]1CN2c1cc2c(cc1F)c(=O)c(C(=O)O)cn2C1CC1`, the outcome was inactive.

`C=CCNC(N)=S`: the result was inactive.

On to `CNc1c2c(nn1C)CCCC2`, for which the molecule was classed as inactive.

Regarding `Nc1c2c(nc3c1CCC3)CCCC2`, the result was inactive.

Consider `COC(=O)N/N=C/c1c[n+]([O-])c2ccccc2[n+]1[O-]`, for which the result was inactive.

For the molecule `O=C(O)c1ccc[n+]([O-])c1`, the call was inactive.

Regarding `Cc1cc(C)nc(NS(=O)(=O)c2ccc(N)cc2)n1`, the call was inactive.

Regarding `FC(F)(F)C(Cl)Br` (configuration not stated), the outcome was inactive.

In the case of `CC(=O)SC[C@@H](Cc1ccccc1)C(=O)NCC(=O)OCc1ccccc1`, the molecule was classed as inactive.

For `C=CCSCC1Nc2cc(Cl)c(S(N)(=O)=O)cc2S(=O)(=O)N1` (configuration not stated), the call was inactive.

With `NS(=O)(=O)c1ccc(NC(=O)CCC(=O)O)cc1`, the molecule was called inactive.

Turning to `CCN(CC)CCOC(=O)C(c1ccccc1)c1ccccc1`, the call was inactive.

On to `CC(=O)Nc1ccc(OCCOCCOc2ccc(NC(C)=O)cc2)cc1`, for which the call was inactive.

For `COc1ccc(NS(=O)(=O)c2ccc(N)cc2)nn1`, the molecule was called inactive.

With `O=C(O)c1ccccc1C(=O)Nc1ccc(S(=O)(=O)Nc2nccs2)cc1`, the result was inactive.

Turning to `CCOC(=O)OC(C)OC(=O)[C@@H]1N2C(=O)[C@@H](NC(=O)[C@H](N)c3ccccc3)[C@H]2SC1(C)C` (some centres not stated), the molecule was classed as inactive.

In the case of `OC(CCN1CCCC1)(c1ccccc1)C1CCCCC1` (configuration not stated), the result was inactive.

On to `Cc1c(N(C)C)c(=O)n(-c2ccccc2)n1C`, for which the outcome was inactive.

As for `CC(CN(C)C)C(C)(O)Cc1ccc(Cl)cc1` (configuration not stated), the outcome was inactive.

Turning to `NS(=O)(=O)c1ccc(C(=O)O)cc1`, the call was inactive.

With `CC(=O)N1C[C@H](O)C[C@H]1C(=O)O`, the molecule was called inactive.

For `O=c1[nH]cnc2nc[nH]c12`, the molecule was called inactive.

Turning to `C[N+](C)(C)CC(O)CC(=O)[O-]` (configuration not stated), the molecule was classed as inactive.

As to `C[C@H]1COc2c(C3(N)CC3)c(F)cc3c(=O)c(C(=O)O)cn1c23`, the result was inactive.

In the case of `CC(=O)N[C@H]1[C@H]([C@H](O)[C@H](O)CO)OC(C(=O)O)=C[C@@H]1N=C(N)N`, the result was inactive.

Turning to `C/C=C1\[C@H]2C=C(C)C[C@]1(N)c1ccc(=O)[nH]c1C2`, the molecule was classed as inactive.

Consider `CCCCCCCCCCCCCCCCCCO`, for which the outcome was inactive.

With `C[C@@H](N)C(=O)O`, the outcome was inactive.

As for `CC1(C)[C@@H](OC(=O)CCC(=O)O)CC[C@]2(C)[C@H]3C(=O)C=C4[C@@H]5C[C@@](C)(C(=O)O)CC[C@]5(C)CC[C@@]4(C)[C@]3(C)CC[C@@H]12`, the call was inactive.

For `CCN(CC)CCc1nc(-c2ccccc2)no1`, the molecule was called inactive.

For `O=C1c2ccccc2S(=O)(=O)N1CCCCN1CCN(c2ncccn2)CC1`, the call was inactive.

For the molecule `Cn1c([N+](=O)[O-])cnc1COC(N)=O`, the outcome was inactive.

As for `O=C(O)c1ccccc1OP(=O)(O)O`, the molecule was called inactive.

Consider `CCN(CC)C(=O)c1cccc(C)c1`, for which the molecule was called inactive.

Take `CO[C@@]1(NC(=O)C(C(=O)O)c2ccc(O)cc2)C(=O)N2C(C(=O)O)=C(CSc3nnnn3C)CO[C@@H]21` (some centres not stated): the call was inactive.

Regarding `CCCNC(C)C(=O)Nc1c(C)csc1C(=O)OC` (configuration not stated), the result was inactive.

For `O=C(NCCCN1CCOCC1)c1ccc(Cl)cc1`, the outcome was inactive.
